Test results taken from article PMC3218832.

Legend:
Experiment in all cases: protein binding microarray; high values mean tight binding
Conditions in all cases: dsDNA, one strand shown
RELARELA (p65 homodimer) = RELARELA (p65 homodimer) (Homo sapiens, UniProt Q04206 1-307)
p50p50 homodimer = p50p50 homodimer (Homo sapiens, UniProt P19838 7-356)
p52p52 homodimer = molecular target: T1, p52p52 homodimer (Homo sapiens, UniProt Q00653 4-332)
T1 sequence: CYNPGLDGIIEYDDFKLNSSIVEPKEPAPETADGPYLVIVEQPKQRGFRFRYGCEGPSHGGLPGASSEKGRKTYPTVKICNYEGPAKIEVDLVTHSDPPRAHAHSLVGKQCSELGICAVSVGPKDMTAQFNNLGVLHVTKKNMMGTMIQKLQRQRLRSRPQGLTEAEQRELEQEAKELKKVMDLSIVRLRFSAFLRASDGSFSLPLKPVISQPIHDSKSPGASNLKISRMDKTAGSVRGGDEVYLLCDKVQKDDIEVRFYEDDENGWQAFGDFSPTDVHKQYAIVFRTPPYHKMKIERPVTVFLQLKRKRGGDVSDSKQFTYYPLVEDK

[1] = molecular target: RELA (p65) subunit of heterodimer;p50 subunit (Homo sapiens;Homo sapiens, UniProt Q04206;P19838 1-307;7-356)
[2] = molecular target: RELA (p65) subunit of heterodimer;p52 subunit (Homo sapiens;Homo sapiens, UniProt Q04206;Q00653 1-307;4-332)
RELB subunit;p50 subunit = RELB subunit;p50 subunit (Homo sapiens;Homo sapiens, UniProt Q01201;P19838 120-401;7-356)
RELB subunit;p52 subunit = molecular target: T2, RELB subunit;p52 subunit (Homo sapiens;Homo sapiens, UniProt Q01201;Q00653 120-401;4-332)
T2 sequence 1: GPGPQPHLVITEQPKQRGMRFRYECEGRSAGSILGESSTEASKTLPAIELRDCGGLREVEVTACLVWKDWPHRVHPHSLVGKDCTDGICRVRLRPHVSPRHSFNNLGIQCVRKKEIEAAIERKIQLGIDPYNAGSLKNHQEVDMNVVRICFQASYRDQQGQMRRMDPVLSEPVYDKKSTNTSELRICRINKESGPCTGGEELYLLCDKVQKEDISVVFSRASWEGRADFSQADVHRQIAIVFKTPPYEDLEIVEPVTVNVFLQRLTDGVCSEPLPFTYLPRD
T2 sequence 2: T1 sequence

[3] = molecular target: C-Rel subunit;p50 subunit (Homo sapiens;Homo sapiens, UniProt Q04864;P19838 1-285;7-356)
[4] = molecular target: T3, C-Rel subunit;p52 subunit (Homo sapiens;Homo sapiens, UniProt Q04864;Q00653 1-285;4-332)
T3 sequence 1: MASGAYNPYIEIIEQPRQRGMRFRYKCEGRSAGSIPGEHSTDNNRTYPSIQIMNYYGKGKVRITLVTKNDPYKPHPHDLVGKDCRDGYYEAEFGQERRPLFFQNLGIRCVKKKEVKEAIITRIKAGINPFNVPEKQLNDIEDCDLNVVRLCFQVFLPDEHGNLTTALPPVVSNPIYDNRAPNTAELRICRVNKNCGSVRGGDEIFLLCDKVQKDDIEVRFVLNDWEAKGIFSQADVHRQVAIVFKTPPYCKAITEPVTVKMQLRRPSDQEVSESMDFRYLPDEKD
T3 sequence 2: T1 sequence

p50p50 homodimer, sequence (P19838 7-356): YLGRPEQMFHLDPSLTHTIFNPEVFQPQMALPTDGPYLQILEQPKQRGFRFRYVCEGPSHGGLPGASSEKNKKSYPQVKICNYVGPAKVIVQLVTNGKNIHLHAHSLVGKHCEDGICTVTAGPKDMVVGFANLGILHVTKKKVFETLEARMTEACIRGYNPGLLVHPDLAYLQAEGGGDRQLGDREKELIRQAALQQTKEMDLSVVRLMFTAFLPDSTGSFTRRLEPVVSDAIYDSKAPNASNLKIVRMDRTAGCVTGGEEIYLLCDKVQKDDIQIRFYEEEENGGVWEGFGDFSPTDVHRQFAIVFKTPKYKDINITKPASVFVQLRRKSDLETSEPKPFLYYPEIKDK
RELARELA (p65 homodimer), sequence (Q04206 1-307): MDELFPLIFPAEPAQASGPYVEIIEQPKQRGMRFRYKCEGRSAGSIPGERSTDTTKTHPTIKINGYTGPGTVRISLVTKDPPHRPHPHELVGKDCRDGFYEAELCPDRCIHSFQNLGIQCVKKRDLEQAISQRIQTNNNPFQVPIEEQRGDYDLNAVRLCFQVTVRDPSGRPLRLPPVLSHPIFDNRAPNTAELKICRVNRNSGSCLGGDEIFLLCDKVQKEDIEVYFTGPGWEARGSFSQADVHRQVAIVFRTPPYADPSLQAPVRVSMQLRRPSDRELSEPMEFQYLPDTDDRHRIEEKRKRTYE
RELA (p65) subunit of heterodimer;p50 subunit, sequence (Q04206 1-307, chain 1 of 2): as the sequence (Q04206 1-307) above
RELA (p65) subunit of heterodimer;p50 subunit, sequence (P19838 7-356, chain 2 of 2): as the sequence (P19838 7-356) above

| Sequence | binding signal (RELARELA (p65 homodimer)) [z-score] | binding signal (p50p50 homodimer) [z-score] | binding signal (p52p52 homodimer) [z-score] | binding signal [1] [z-score] | binding signal [2] [z-score] | binding signal (RELB subunit;p50 subunit) [z-score] | binding signal (RELB subunit;p52 subunit) [z-score] | binding signal [3] [z-score] | binding signal [4] [z-score] |
| --- | --- | --- | --- | --- | --- | --- | --- | --- | --- |
| CAGTTCTTCCC | 1.2 | -0.0833 | -0.0924 | 0.385 | 0.0986 | -0.231 | -0.179 | 0.641 | 0.366 |
| CGAATGTCCCC | 0.531 | 1.1 | 0.861 | 1.09 | 1.07 | 1.07 | 1.17 | 1.01 | 0.868 |
| CGATGTACCCC | 0.132 | 0 | -0.0732 | -0.125 | 0.16 | 0.299 | 0.491 | 0.113 | 0.101 |
| GGAGACGCCCT | -0.954 | -1.6 | -0.72 | -0.832 | -0.77 | -1.05 | -0.933 | -1.16 | -0.641 |
| AGGTGTGCCCT | -0.542 | -1.63 | -0.541 | -0.712 | -0.661 | -0.956 | -0.903 | -0.883 | -0.535 |
| CAATATACCCC | -0.012 | 0.317 | 0.195 | 0.199 | 0.442 | 0.428 | 0.992 | 0.384 | 0.51 |
| CGGGGTTCCCC | 2.62 | 0.899 | 3.05 | 2.3 | 2.64 | 1.93 | 2.28 | 2.2 | 3.29 |
| CGGTTTTTCCC | 3.71 | 0.935 | 2.66 | 1.81 | 1.88 | 1.05 | 1.78 | 1.57 | 2.3 |
| CAATTCCCCCC | 1.09 | 1.66 | 1.93 | 2.3 | 1.94 | 2.19 | 2.34 | 1.94 | 1.85 |
| AGATAAGCCCT | -0.464 | -1.05 | -0.697 | -0.764 | -0.927 | -1.1 | -0.798 | -0.985 | -0.712 |
| AGAAGTCCCCC | 0.863 | 1.4 | 1.58 | 1.97 | 1.75 | 2.05 | 2.01 | 1.53 | 1.63 |
| GGGGACACCCC | 0.873 | 0.656 | 2.83 | 1.56 | 2.26 | 1.68 | 2.1 | 1.26 | 2.35 |
| CGGTGCTTCCC | 0.809 | 0.562 | 2.72 | 1.22 | 1.98 | 1.09 | 2.06 | 0.924 | 2.22 |
| AGATTATCCCT | 0.0615 | 0.543 | 0.486 | 0.262 | 0.522 | 0.325 | 0.392 | 0.0293 | 0.0511 |
| AGGAATATCCC | 1.97 | 0.155 | 0.511 | 0.866 | 0.83 | 0.0984 | 0.231 | 0.402 | 0.834 |
